# Reference: PubChem BioAssay (NCATS)
# Inconclusive results are not listed. The source made the active and inactive calls. Unless noted, the call rests on the fitted dose curve; in most records, active means well fitted curve in the direction sought with a large enough effect; inconclusive means small, poorly fitted or top-dose-only effect, or another doubt; inactive means no such curve, though single readings can be large; an effect the other way counts as inactive or inconclusive.
# What was measured:
# [1] = target: Cytochrome P450 3A4 (Homo sapiens) (UniProt P08684); test: qHTS Assay for Inhibitors and Substrates of Cytochrome P450 3A4 (AID 884); further: nearly all actives have a fitted effect of over 50% in size; further: potency means the concentration at half of the fitted maximal effect; on activity change, negative = inhibition: on the % scale 0 is the no-effect control and ±100 the full control effect
# Method in brief: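 20 nM human CYP3A4 with 25 uM Luciferin-PPXE (at KM) in 200 mM KPO4, preincubated 10 min with compound; NADPH regeneration started a 60 min RT reaction. Luciferin detected by luminescence, normalized to 57 uM ketoconazole as full inhibition.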
# [2] = qHTS Assay for Lipid Storage Modulators (AID 1519; calls by dose curve; on activity change, negative = inhibition: on the % scale 0 is the no-effect control and ±100 the full control effect); details: Drosophila S3 cells, BODIPY lipid droplet/cell ratio, laser cytometry, cells loaded with oleic acid
# Method in brief: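 Cells seeded at 5,000 per well were treated with compounds over a concentration series and loaded with oleic acid (400 uM, as added). Lipid droplet fluorescence (488 nm excitation, 500-530 nm channel) was read by laser-scanning cytometry and normalized to 20 uM Triacsin C.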
# [3] = target: DNA dC->dU-editing enzyme APOBEC-3G (Homo sapiens) (UniProt Q9HC16); test: qHTS for inhibitors of Vif-A3G interactions: Validation (AID 588379); further: 0% is about no effect
# Method in brief: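 HeLa cells stably expressing Vif and A3G-eYFP, 700 cells/well, incubated overnight at 37 deg C, then exposed to compound overnight at 37 deg C. Inhibition of Vif-mediated degradation read as increased yellow fluorescence (Ex 488/Em 500-530) by laser-scanning cytometry.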
# [4] = Confirmation and Secondary Assay for Modulators of Hemoglobin Beta Chain Splicing at IVS2 654 locus (AID 910);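 further: HeLa cells stably carrying EGFP split by mutant beta-globin IVS2-654 intron; % of control where 0% means no effect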
# Method in brief: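 HeLa cells stably expressing EGFP interrupted by β-globin IVS2-654 intron, seeded overnight in Opti-MEM/2% FCS, then treated 2 days at 37 °C. Restored splicing read as total peak GFP intensity per well by laser scanning cytometry (488 nm excitation, 500–520 nm emission); 500 nM antisense PNA as control.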
# [5] = Confirmation and Secondary Assay for Modulators of Hemoglobin Beta Chain Splicing at IVS2 705 locus (AID 930);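 further: HeLa cells stably expressing the EGFP-705 splicing reporter; GFP fluorescence per well restored by corrected splicing of the IVS2-705 intron in EGFP; % of control where 0% means no effect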
# Method in brief: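 Assay measures total GFP intensity per well in HeLa EGFP-705 cells after 2 days with compound; mis-splicing normally truncates EGFP, so fluorescence indicates corrected splicing.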
# [6] = target: Ubiquitin carboxyl-terminal hydrolase 1 (Homo sapiens) (UniProt O94782); test: Inhibitors of USP1/UAF1: Pilot qHTS (AID 504865);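 further: rhodamine fluorescence freed from ubiquitin-rhodamine substrate followed over time; top concentration of the series differs between compounds; on the % scale 0 is the no-effect control and ±100 the full control effect; nearly all actives have a fitted effect of over 35% in size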
# Method in brief: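 USP1/UAF1 complex (1nM) preincubated with compound 15 min at room temperature, then Ub-Rho substrate (150nM final) added. Fluorescence read kinetically at 480/540 nm, 6 reads every 60 seconds. Buffer: 50mM HEPES pH 7.8, 0.5mM EDTA, 0.1 mg/ml BSA, 1mM TCEP, 0.01% Tween-20.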
# [7] = target: Cytochrome P450 3A4 (Homo sapiens) (UniProt P08684); test: qHTS Assay for Activators of Cytochrome P450 3A4 (AID 885); further: nearly all actives have a fitted effect of over 65% in size
# Method in brief: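 Steps: enzyme/substrate mix dispensed; compound added, 10 min RT; NADPH regeneration solution added, 60 min RT; luciferin detection buffer stops reaction; 20 min later luminescence measured.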
# [8] = target: Cytochrome P450 2D6 (Homo sapiens) (UniProt P10635); test: qHTS Assay for Inhibitors and Substrates of Cytochrome P450 2D6 (AID 891); further: potency means the concentration at half of the fitted maximal effect; nearly all actives have a fitted effect of over 60% in size
# Method in brief: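 Human CYP2D6 (5 nM) with 30 uM Luciferin-ME EGE (at Km) in 100 mM KPO4, compound preincubated 10 min, then NADPH regeneration system for 60 min at room temperature. Luciferin read by luminescence; normalized to 1.43 uM quinidine.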
# [9] = target: Alpha-galactosidase (Coffea arabica) (UniProt Q42656); test: Counterscreen for Glucocerebrosidase Inhibitors: qHTS Assay for Coffee Bean alpha-Galactosidase at pH 4.5 (AID 957);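 further: plate controls were enzyme alone for no effect and no enzyme for full effect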
# Method in brief: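 AC50 values derive from Hill-equation modeling of concentration-response data, normalized to no-enzyme and full-activity controls. The pH 4.5 citrate assay used 2 nM coffee bean enzyme and 80 uM fluorogenic substrate for 20 min.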
# [10] = target: Alpha-galactosidase (Coffea arabica) (UniProt Q42656); test: Counterscreen for Glucocerebrosidase Inhibitors: qHTS Assay for Coffee Bean alpha-Galactosidase at pH 5.9 (AID 998);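 further: plate controls were uninhibited enzyme for no effect and no-enzyme basal signal for full effect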
# Method in brief: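 Green coffee bean enzyme (2 nM) with 4-methylumbelliferyl alpha-D-galactopyranoside (80 uM) in 50 mM citric acid, 0.005% Tween-20, pH 5.9, 20 min at room temperature; compounds 0.7 nM–77 uM. Stopped at pH 10, fluorescence Ex365/Em440; Hill-fit AC50.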
# [11] = measured here: cell count channel max response
# [12] = measured here: lipid channel max response
# Sequence of DNA dC->dU-editing enzyme APOBEC-3G (Homo sapiens) (Q9HC16 whole entry, looked up): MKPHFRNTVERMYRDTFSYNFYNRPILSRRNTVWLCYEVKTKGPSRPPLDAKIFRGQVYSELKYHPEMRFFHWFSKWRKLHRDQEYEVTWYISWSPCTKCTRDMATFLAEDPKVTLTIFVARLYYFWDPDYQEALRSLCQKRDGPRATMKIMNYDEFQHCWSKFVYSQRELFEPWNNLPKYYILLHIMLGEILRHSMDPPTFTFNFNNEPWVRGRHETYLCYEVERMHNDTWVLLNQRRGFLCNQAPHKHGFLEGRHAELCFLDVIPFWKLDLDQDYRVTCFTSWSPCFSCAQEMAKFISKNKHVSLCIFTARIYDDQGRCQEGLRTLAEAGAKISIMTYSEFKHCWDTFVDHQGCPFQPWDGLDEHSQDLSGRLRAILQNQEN
# Sequence of Ubiquitin carboxyl-terminal hydrolase 1 (Homo sapiens) (O94782 whole entry, looked up): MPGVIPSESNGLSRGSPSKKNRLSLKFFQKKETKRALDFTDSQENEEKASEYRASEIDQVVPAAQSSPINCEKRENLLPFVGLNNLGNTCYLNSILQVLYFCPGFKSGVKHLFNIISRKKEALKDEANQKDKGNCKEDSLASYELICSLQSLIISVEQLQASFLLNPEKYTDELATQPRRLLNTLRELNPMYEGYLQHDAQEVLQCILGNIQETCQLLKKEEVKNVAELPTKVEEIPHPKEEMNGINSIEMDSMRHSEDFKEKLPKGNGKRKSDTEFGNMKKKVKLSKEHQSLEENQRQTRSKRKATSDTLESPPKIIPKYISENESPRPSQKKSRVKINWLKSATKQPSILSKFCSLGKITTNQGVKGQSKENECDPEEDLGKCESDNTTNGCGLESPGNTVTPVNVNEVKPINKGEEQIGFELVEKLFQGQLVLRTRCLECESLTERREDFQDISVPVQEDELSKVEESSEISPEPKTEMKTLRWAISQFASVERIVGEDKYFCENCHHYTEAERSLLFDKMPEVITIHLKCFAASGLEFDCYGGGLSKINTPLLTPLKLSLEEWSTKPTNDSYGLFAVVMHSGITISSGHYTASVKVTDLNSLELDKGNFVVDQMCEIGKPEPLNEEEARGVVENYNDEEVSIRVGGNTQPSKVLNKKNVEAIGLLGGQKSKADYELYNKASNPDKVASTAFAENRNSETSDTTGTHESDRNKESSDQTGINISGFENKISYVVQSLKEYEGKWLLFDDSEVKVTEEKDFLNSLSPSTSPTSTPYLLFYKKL
# Sequence of Cytochrome P450 3A4 (Homo sapiens) (P08684 whole entry, looked up): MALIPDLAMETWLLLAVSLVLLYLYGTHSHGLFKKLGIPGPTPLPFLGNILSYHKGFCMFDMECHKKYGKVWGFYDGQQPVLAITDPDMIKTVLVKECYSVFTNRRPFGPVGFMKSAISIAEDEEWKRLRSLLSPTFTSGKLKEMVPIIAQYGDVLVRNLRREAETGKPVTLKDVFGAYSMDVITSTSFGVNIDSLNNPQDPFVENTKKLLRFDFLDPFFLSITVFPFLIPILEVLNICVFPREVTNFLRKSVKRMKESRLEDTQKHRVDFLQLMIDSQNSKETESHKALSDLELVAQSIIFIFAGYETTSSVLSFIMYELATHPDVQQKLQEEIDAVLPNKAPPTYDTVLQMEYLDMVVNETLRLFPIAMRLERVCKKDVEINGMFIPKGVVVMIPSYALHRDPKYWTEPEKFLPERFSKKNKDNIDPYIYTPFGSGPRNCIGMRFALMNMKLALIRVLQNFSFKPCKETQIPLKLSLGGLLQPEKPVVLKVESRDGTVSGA
# Sequence of Alpha-galactosidase (Coffea arabica) (Q42656 whole entry, looked up): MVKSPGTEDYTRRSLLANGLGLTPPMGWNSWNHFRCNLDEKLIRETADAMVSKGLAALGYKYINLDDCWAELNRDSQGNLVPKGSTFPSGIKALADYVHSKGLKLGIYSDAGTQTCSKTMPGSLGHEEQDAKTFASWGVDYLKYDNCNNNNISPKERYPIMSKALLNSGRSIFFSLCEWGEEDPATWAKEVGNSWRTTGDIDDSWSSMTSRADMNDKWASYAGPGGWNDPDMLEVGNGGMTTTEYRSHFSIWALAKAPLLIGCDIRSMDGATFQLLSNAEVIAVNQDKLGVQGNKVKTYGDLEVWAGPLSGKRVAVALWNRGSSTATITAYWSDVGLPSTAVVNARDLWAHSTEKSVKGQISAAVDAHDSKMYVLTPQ
# Sequence of Cytochrome P450 2D6 (Homo sapiens) (P10635 whole entry, looked up): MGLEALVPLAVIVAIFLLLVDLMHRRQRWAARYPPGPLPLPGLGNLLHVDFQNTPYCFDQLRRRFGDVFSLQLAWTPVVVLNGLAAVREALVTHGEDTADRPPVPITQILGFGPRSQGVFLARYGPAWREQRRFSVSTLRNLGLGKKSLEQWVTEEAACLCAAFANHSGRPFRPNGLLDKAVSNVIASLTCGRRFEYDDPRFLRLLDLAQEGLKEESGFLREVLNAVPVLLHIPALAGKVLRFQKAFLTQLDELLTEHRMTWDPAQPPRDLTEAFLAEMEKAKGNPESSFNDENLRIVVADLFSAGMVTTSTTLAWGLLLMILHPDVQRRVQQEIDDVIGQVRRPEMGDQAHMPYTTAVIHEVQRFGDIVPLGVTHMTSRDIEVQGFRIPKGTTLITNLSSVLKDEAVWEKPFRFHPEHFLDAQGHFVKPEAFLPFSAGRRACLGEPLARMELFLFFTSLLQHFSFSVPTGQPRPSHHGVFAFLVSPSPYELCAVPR
structure (smiles),measurement,setting,value
CNC1C2CN3CCC(O2)C13 (stereo not drawn),Potency,[1],inactive
same,"activity change, negative = inhibition",[2]; at 57.5 µM (top of the series),3.03% (inactive)
same,max response,[2]; [11],7.52%
same,max response,[2]; [12],11.5%
same,outcome,[3],inactive
CCOC(=O)C1C(C=C(C)C)C1(C)C (stereo not drawn),Potency,[4],inactive
same,Potency,[5],inactive
same,"activity change, negative = inhibition",[2]; at 57.5 µM (top of the series),2.84% (inactive)
same,max response,[2]; [11],-1.43%
same,max response,[2]; [12],3.02%
same,Potency,[6],inactive
CCC12CCCN3CCC4(c5ccc(OC)c(O)c5N(C(C)=O)C4CC1)C32 (stereo not drawn),Potency,[1],15.8 µM (active)
same,Potency,[7],inactive
same,"activity change, negative = inhibition",[2]; at 57.5 µM (top of the series),-0.564% (inactive)
same,max response,[2]; [11],14.6%
same,max response,[2]; [12],12.8%
same,outcome,[3],inactive
CNC(=O)Oc1ccc2c(c1)[C@@]1(C)CCN(C)[C@@H]1N2C,Potency,[8],0.631 µM (active)
same,outcome,[9],inactive
same,outcome,[10],inactive
same,"activity change, negative = inhibition",[2]; at 25.7 µM (top of the series),-1.12% (inactive)
same,max response,[2]; [11],-3.51%
same,max response,[2]; [12],-6.16%
same,Potency,[6],inactive
O=C(NC(=O)c1ccccc1Cl)Nc1ccc(OC(F)(F)F)cc1,Potency,[5],inactive
same,"activity change, negative = inhibition",[2]; at 57.5 µM (top of the series),8.39% (inactive)
same,max response,[2]; [11],0.34%
same,max response,[2]; [12],9.8%
same,Potency,[6],inactive
Nc1ncn[nH]1,Potency,[7],inactive
same,Potency,[5],inactive
same,"activity change, negative = inhibition",[2]; at 57.5 µM (top of the series),11.2% (inactive)
same,max response,[2]; [11],9.75%
same,max response,[2]; [12],23.5%
same,Potency,[6],inactive
CC(=O)OC1CCC23C(=O)OC45CCC(C6=CC(=O)OC6)C4(C)CCC2C5CCC3(O)C1 (stereo not drawn),Potency,[5],inactive
same,"activity change, negative = inhibition",[2]; at 57.5 µM (top of the series),-4.87% (inactive)
same,max response,[2]; [11],6.6%
same,max response,[2]; [12],2.69%
same,Potency,[6],inactive
O=C(O)CCC1NCC2CC1CN1CCCCC21 (stereo not drawn),Potency,[4],inactive
same,"activity change, negative = inhibition",[2]; at 57.5 µM (top of the series),2.61% (inactive)
same,max response,[2]; [11],3.62%
same,max response,[2]; [12],5.45%
same,Potency,[6],inactive
COc1cc2c(cc1OC)C(C)NCC2 (stereo not drawn),Potency,[5],inactive
same,"activity change, negative = inhibition",[2]; at 57.5 µM (top of the series),4.92% (inactive)
same,max response,[2]; [11],20%
same,max response,[2]; [12],26%
same,outcome,[3],inactive
COc1cc2c(cc1OC)[C@]13CCN4CC5=CCOC6CC(=O)N2[C@@H]1[C@@H]6C5C[C@@H]43 (stereo partly drawn),Potency,[1],inactive
same,"activity change, negative = inhibition",[2]; at 57.5 µM (top of the series),-2% (inactive)
same,max response,[2]; [11],-11.3%
same,max response,[2]; [12],-11.3%
same,outcome,[3],inactive
CC1=C2C3OC(=O)[C@H](C)[C@H]3CC[C@@]2(C)C=CC1=O (stereo partly drawn),Potency,[7],inactive
same,"activity change, negative = inhibition",[2]; at 57.5 µM (top of the series),2.8% (inactive)
same,max response,[2]; [11],25.6%
same,max response,[2]; [12],29.5%
same,outcome,[3],inactive
CC1/C=C/C=C/CC/C=C/C=C/C=C/C=C/C(OC2OC(C)C(O)C(N)C2O)CC2O[C@](O)(CC(O)C(O)CCC(O)CC(O)CC(O)CC(=O)OC(C)C(C)C1O)CC(O)C2C(=O)O (stereo partly drawn),Potency,[4],inactive
same,Potency,[5],inactive
same,"activity change, negative = inhibition",[2]; at 57.5 µM (top of the series),9.08% (inactive)
same,max response,[2]; [11],17%
same,max response,[2]; [12],32%
same,Potency,[6],inactive
CCN1C[C@@]2(C)CC[C@@H](OC)[C@@]34C2C(O)[C@@]2(OCO[C@]25CC(OC)C2C[C@@]3(O)C5C2O)C14 (stereo partly drawn),Potency,[7],inactive
same,Potency,[5],inactive
same,"activity change, negative = inhibition",[2]; at 57.5 µM (top of the series),2.86% (inactive)
same,max response,[2]; [11],1.33%
same,max response,[2]; [12],4.66%
same,Potency,[6],inactive
O=c1cccc2n1CC1CC2CN2CCCCC12 (stereo not drawn),Potency,[4],inactive
same,Potency,[5],inactive
same,"activity change, negative = inhibition",[2]; at 57.5 µM (top of the series),0.982% (inactive)
same,max response,[2]; [11],1.81%
same,max response,[2]; [12],1.59%
same,Potency,[6],inactive
